# Results published in ChEMBL document CHEMBL4513216, “Probing the Open Global Health Chemical Diversity Library for Multistage-Active Starting Points for Next-Generation Antimalarials” (ACS Infect Dis, 2020).
# Out of some 69,000 compounds screened, about 8,600 (12%) showed an effect of 50% or more. The sample as a whole holds a higher share of strong results than the screen did.
# Tested on: Plasmodium berghei
# Assay: Screen against P. berghei liver stage (PbLuc), transformed with Luciferase, at 10uM
# Assay type: functional, HepG2
# Conditions: tested at 10 uM
row,SMILES,INHIBITION [%]
1,CNc1nc(CNC(=O)Nc2ccc(SC)c(F)c2)cs1,-4.35
2,CC1CCc2nn(CCNC(=O)C3CCCC3)c(=O)cc2C1 (stereo not given),-28.1
3,c1ccc(-n2ccc(CNC3CCc4ncnn4C3)n2)cc1 (stereo not given),16.45
4,Cc1nc(CN2CCCC(Nc3ncnc4ccccc34)C2)no1 (stereo not given),90.2
5,COc1cccc(SCC(=O)N2CCC(N3CCCC3=O)CC2)c1,43.9
6,CN(Cc1ncc(C(C)(C)C)o1)CC1CCCN1c1cccnn1 (stereo not given),86.6
7,Cc1cc(NCCN2CCNC2=O)nc2cc3c(cc12)CCC3,59.5
8,Cc1cc(N(C)CCn2ccnc2C)n2nccc2n1,48.1
9,c1cnnc(N2CCCC2CNCc2cscn2)c1 (stereo not given),-56.1835
10,O=C1N(CC2CC2)CCC12CCCN(c1ncc(F)cn1)C2 (stereo not given),42.4
11,CN(C)c1cc(C(=O)Nc2cccnc2N2CCSCC2)ccn1,2.97
12,Cc1nc(CN2CCCn3c(nc(Cn4ccnc4)cc3=O)C2)cs1,-16.6
13,c1cncc(OC[C@]23COC[C@H]2CN(C2CCC2)C3)c1,20.6
14,Cc1cnc(C(=O)N2CCCC(n3nc(C)nc3C)C2)cn1 (stereo not given),7.12
15,CCCS(=O)(=O)N1Cc2nccn2CC(Cn2cncn2)C1 (stereo not given),-23.1
16,O=C(CN1CCCC(O)C1)NC(=O)NCc1cccs1 (stereo not given),43.4
17,Cn1nc(C2CCCN2)c2c(C(=O)NCC(F)(F)F)cc(C3CC3)nc21 (stereo not given),28.4
18,Nc1cc(-c2c[nH]nc2C2CCCN2S(=O)(=O)c2ccccc2)ccn1 (stereo not given),39.1
19,Cc1cc(CC(=O)N2CCc3cc(Br)sc3C2)n[nH]1,-37.6
20,CCc1cnc(CN(C)C2CCN(CC3CCOCC3)C2)o1 (stereo not given),5.85
21,Cc1ccccc1-n1ncc2c(=O)n(CCN3CCCC3)cnc21,-16.3
22,CC(C)(C)C(=O)N1CCC(n2nc(-c3ccco3)ccc2=O)CC1,-4.51
23,Cc1nc(Nc2ccccn2)cc(C2CCCN2Cc2ncc[nH]2)n1 (stereo not given),50.1
24,CS(=O)(=O)N[C@@H]1CN(C(=O)c2cnccn2)[C@@H]2CCCO[C@@H]21,26.4
25,CCOCCCNC(=O)c1nnn(Cc2ccccc2)c1OC,13.5
26,O=C(NCc1ccc2c(c1)CCCO2)c1ccccc1C1CCNC1 (stereo not given),-26.1
27,COc1ccc([C@@H]2CN(Cc3ccncc3)C[C@H]2N(C)C)cc1,33

row,SMILES,INHIBITION [%]
1,CCS(=O)(=O)N[C@H]1CN(CC(C)(C)N2CCOCC2)C[C@@H]1C1CC1,18.5
2,CNC(=O)[C@H]1C[C@H]2OCC[C@H]2N(CC2CCOCC2)C1,10.5
3,CC(=O)Nc1ccc(Oc2ccc(CN3CCCC3)cc2F)cc1,45.1
4,Cc1nonc1-c1nc(C(C)C)nn1-c1ccc2c(c1)OCO2,82
5,O=C(c1ccco1)N1CCOCC2(CCN(C3CCOCC3)C2)C1 (stereo not given),8.69
6,CC(C1CCN(Cc2cnn(C)c2C2CC2)CC1)N1CCN(C)CC1 (stereo not given),29
7,Cc1cnn(CC2CCCN2CC(=O)Nc2cc(C)nn2C)c1 (stereo not given),38.6
8,CS(=O)(=O)c1cccc(OCC(=O)N2CCCC2c2ccccc2Cl)c1 (stereo not given),85.2
9,O=C(Cc1ccccn1)N1CCCC(c2nccn2CC2CCC2)C1 (stereo not given),10.7
10,CCN(Cc1ccccc1Cl)Cn1nc(C)c2c(C)onc2c1=O,40.2
11,Cc1cc(C(=O)N(C)C)nc(C2(C)CCCN2c2ccnc(C)n2)n1 (stereo not given),-41.025
12,CC(C)CS(=O)(=O)N1C[C@@H]2C[C@H](C(=O)N3CCN(C)CC3)[C@H](C1)O2,-1.28
13,CCN(Cc1c(F)cccc1F)Cn1nc(C)c2c(C)onc2c1=O,12.7
14,Cc1n[nH]c(C)c1CCC(=O)N1CCC(O)(CN2CCN(C)CC2)C1 (stereo not given),-15.15
15,CN(C)CCN1C(=O)CCC12CCCN(C(=O)C1CC=CC1)CC2 (stereo not given),-38.1
16,c1ccc2ncc(CC3CNCCOC3)cc2c1 (stereo not given),3.48
17,CN(CCC#N)C(=O)CN(C1CC1)C1CCc2ccccc21 (stereo not given),-4.15
18,Cc1cnn(CC2CCCCN2C(=O)c2csc(C)n2)c1 (stereo not given),23.5
19,Cc1ccsc1C1CC(=O)Nc2c1cnn2C(C)C (stereo not given),11.9
20,COc1cc(CNC(C)c2nnc3n2CCC3)cc(OC)c1 (stereo not given),37.8
21,CCc1nnc(C2Cc3ccccc3CN2Cc2ncc(Cl)n2C)o1 (stereo not given),1.84
22,COCC(=O)N1CCC(c2cc(-c3ccc(OC)cc3)n[nH]2)C1 (stereo not given),-50.3
23,Cc1cccc(CSc2nnc(C)n2CC(N)=O)c1,57.7
24,CCS(=O)(=O)CCNC(=O)[C@@]12CNC[C@@H]1CN(C1CCCC1)C2,30.8
25,CCc1nc(C2CCCN2C(=O)c2ccc3c(c2)nnn3CC)no1 (stereo not given),2.61
26,CCc1ccc(C2CCCCCN2C(=O)CNC(=O)C2CC2)o1 (stereo not given),63.7
27,CC(=O)N1CCO[C@@H]2CN(S(=O)(=O)C3CC3)C[C@@H]2C1,50.3

row,SMILES,INHIBITION [%]
1,Cc1ccc(OC2(C(=O)O)CCN(C(=O)CCc3ccco3)CC2)cn1,34.4
2,O=C(N1CCCC1)C1(Cc2ccc(-c3cccs3)cc2)CCNC1 (stereo not given),50.9
3,O=C(C1CCC1)N1CCO[C@H]2[C@H](OCCCn3cccn3)CC[C@@H]21,-47.8
4,O[C@@]1(c2ccccn2)CC[C@H]2CN(Cc3cccc(Cl)c3Cl)C[C@H]21,61.4
5,Cc1ccc(CN2CC[C@H]3C[C@@H](c4nc(C5CC5)cs4)O[C@@H]3C2)o1,63.5
6,CC(C)Cc1nc(OCC(N)=O)c(C#N)c2c1CCC2,16.6
7,Cn1ncc(C(=O)N2CCOCC2)c1Cl,0.57
8,COc1ccc(C(=O)N(Cc2cnn(C)c2)C(C)C)cc1OC(F)F,33.3
9,CN(C)c1ccccc1CN1CCC(N2CCCC2=O)CC1,25.2
10,O=C(Cc1ccccc1F)N1CCN(C(=O)c2ccoc2)CC1,16.6
11,COc1cccn(CC(=O)N2CCCC3(CCOCC3)C2)c1=O,40.9
12,Cc1ccc(CC2CCCN(S(C)(=O)=O)C2)nc1 (stereo not given),21.9
13,Cc1ccnc(NC(=O)c2cnc(C3CCCNC3)cn2)c1 (stereo not given),37.35
14,COc1cccc(-n2cc3[nH]c(=O)n(Cc4cccc(F)c4)n3c2=O)c1,36.3
15,NC(=O)c1ccc(N2CCN(Cc3ccc(F)cc3Cl)CC2)nn1,81.2
16,O[C@@]1(CNCC2(Cn3ccnc3)CC2)CCCN2CCCC[C@@H]21,-6.39
17,Cc1cnn(CC2CN(Cc3ccc(C(N)=O)cc3)CCO2)c1 (stereo not given),37.4
18,Cc1cnn(CC2CCCN2CC(=O)Nc2cc(C)on2)c1 (stereo not given),-23.9
19,O=C(NC1CC1)[C@@H]1CCO[C@@H]2CCN(CC3CCC3)C[C@H]21,61.1
20,CCC(=O)N1CCN(C(=O)NCCOc2ccc3c(c2)CCC3)CC1,30.2
21,Cc1cn(-c2ccccc2)nc1NS(=O)(=O)c1cc(C(=O)O)ccc1Cl,25.4
22,CN1CCCC[C@@H]2[C@H]1[C@@H](c1ccccc1)CCN2C(=O)c1cccnc1,47.2
23,O=C(NC1CCC1)[C@@H]1CCO[C@@H]2CCN(C3CCCC3)C[C@@H]21,53.4
24,CN(C)c1cc(C2CCCN(S(=O)(=O)C3CCCC3)C2)ccn1 (stereo not given),54.4
25,COCC(=O)NCc1nn(CCN2CCCC2)c(=O)c2ccccc12,31.3
26,CSCc1cccc(S(=O)(=O)Nc2cc(C)on2)c1,8.7
27,CC(C)N1CC2(CCCN(c3ccccn3)C2)CCC1=O (stereo not given),-9.18

row,SMILES,INHIBITION [%]
1,COc1ccccc1CNC(=O)CN(C)C(C)c1nccs1 (stereo not given),-45.6
2,CC(NC(=O)NCCCO)c1ccc2c(c1)OCCO2 (stereo not given),52.1
3,CC(C)Cc1nc(OCC(=O)O)c(C#N)c2c1CCCC2,43.4
4,O=C(Nc1ccccc1)[C@H]1C[C@H]2CN(Cc3cccnc3)C[C@@H]1O2,59
5,CN(CCS(=O)(=O)c1cc(Cl)ccc1Cl)CC(=O)Nc1ccc(F)cc1,-8.22
6,COc1ccc(CC(=O)N2CC[C@@H]3NC(=O)CC[C@@H]32)cc1,-6.46
7,CC(C)CCC(=O)N1CC[C@@H]2[C@H](CC1)N(S(C)(=O)=O)CCS2(=O)=O,-31.9
8,CCn1cnnc1C1CCN(C(=O)c2cc3c(s2)CCOC3)CC1,-9.37
9,N#Cc1ccc(C(=O)O)nc1C=Cc1cccc(F)c1,-23.2
10,CCc1nc(C)c(C(=O)NCCN2CCC(C)CC2)s1,15.6
11,CC(C)n1nc2c(cc1=O)CN(CCOc1ccccc1C#N)CC2,12.7
12,O=C(c1cnc2ccccn12)N1CCCC(c2ccn[nH]2)C1 (stereo not given),-0.71
13,CC(C)c1nnc2ccc(N3CCCC(C(=O)Nc4nccs4)C3)nn12 (stereo not given),29
14,Cc1cccc(C(=O)Nc2c(C(=O)N(C)C)nn(C)c2C)c1,35
15,CN1CCC(O)(CCNC(=O)[C@@]23CNC[C@@H]2CN(C2CCCC2)C3)CC1,62.9
16,CN1CCC2(CC1)CN(C(=O)c1cccnc1)Cc1ccccc12,33.4
17,CCc1noc(C(C)N2CCN(C)CC2)n1 (stereo not given),-5.25
18,CN(C)C(=O)c1sc2ncccc2c1C1CNCCO1 (stereo not given),12.8
19,CC(NC(=O)COC1CCCC1)c1nc(-c2ccccc2)c[nH]1 (stereo not given),-43.3
20,CSc1nsc(NC(=O)N(C)Cc2ccc3c(c2)OCO3)n1,-29.6
21,CN(C)C(=O)CN1CC[C@H]2CN(S(C)(=O)=O)C[C@@H]2C1=O,-41.8
22,CN(C)S(=O)(=O)N1CC[C@]2(C[C@@H](OCC3CC3)CO2)C1,57.1
23,NC(=O)c1ccc(C(=O)N2CCCC(n3ccnc3)C2)s1 (stereo not given),23.4
24,COCc1ccc(C(=O)NS(=O)(=O)c2ccc3c(c2)CCC(=O)N3)cc1,61.8
